High-throughput results: PubChem BioAssay, National Center for Advancing Translational Sciences (NCATS)
DT40 TDP1 no CPT: qHTS for Inhibitors of human tyrosyl-DNA phosphodiesterase 1 (TDP1): qHTS in cells in absence of CPT; DT40 Tdp1-/- hTDP1 cells, no CPT, ATP luminescence, 48 h; Potency, µM (series often up to 46.2 µM), most hits filed as inhibitors; 15% of 420,000 active; AID 686978, 2013; note: nearly all actives have a fitted effect of over 55% in size
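Cells were dispensed at 400 per well, compounds added by pin tool, plates incubated ≥48 hr at 37 °C, then CellTiter-Glo added for 30 min at room temperature before luminescence reading. Line: DT40 Tdp1-/- complemented with hTDP1; camptothecin omitted.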
Gal4-VP16 FLuc: VP16 counterscreen qHTS for inhibitors of ROR gamma transcriptional activity; Potency, µM (highest dose often 53.6 µM), usual class: inhibitors; Drosophila S2 Gal4-VP16 UAS-luciferase, luminescence, 20 h; AID 2546, 2010; 3.5% of 310,000 active;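 note: Gal4-VP16 expression switched on by copper sulfate through the metallothionein promoter; nearly all actives have a fitted effect of over 50% in size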
IL1B secr inh: qHTS for Inhibitors of Inflammasome Signaling: IL-1-beta AlphaLISA Primary Screen; activity change, % at 57.5 µM; AID 743279, 2014; 4.7% of 360,000 active; THP-1 LPS/ATP IL-1B secretion, AlphaLISA, 16 h; hits give low values; in the data active = activity change below about -50%; inconclusive = mostly about -30% to -49%
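THP-1 cells pretreated 1 hr with compounds (up to 57.5 uM final), then stimulated with LPS (250 ng/mL final) plus ATP (1.25 mM final); secreted IL-1B measured by AlphaLISA after 16 hr, decreased signal indicating inhibition.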
TDP1 cell CPT: qHTS for Inhibitors of human tyrosyl-DNA phosphodiesterase 1 (TDP1): qHTS in cells in presence of CPT; chicken DT40 Tdp1-/-;hTDP1 cells + 20 nM CPT, ATP luminescence, 48 h; Potency, µM (highest dose often 46.2 µM), hits mostly inhibitors; 12% of 420,000 active; note: nearly all actives have a fitted effect of over 55% in size
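Chicken DT40 Tdp1-/- cells stably complemented with human TDP1 were seeded at 400 cells/well in medium containing 20 nM camptothecin, exposed to pin-transferred compounds, and grown at 37 °C for at least 48 hr. Viability was read as ATP luminescence.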
RORgamma inh: qHTS for inhibitors of ROR gamma transcriptional activity. Drosophila S2 Gal4-RORgamma UAS-luciferase reporter, 20 h. Potency, µM (titrated, usually from 53.6 µM), actives largely listed as inhibitors. 5.4% of 310,000 active. AID 2551, 2010; note: nearly all actives have a fitted effect of over 60% in size
Target sequence (P51450 whole entry, looked up, the tested form may be a part): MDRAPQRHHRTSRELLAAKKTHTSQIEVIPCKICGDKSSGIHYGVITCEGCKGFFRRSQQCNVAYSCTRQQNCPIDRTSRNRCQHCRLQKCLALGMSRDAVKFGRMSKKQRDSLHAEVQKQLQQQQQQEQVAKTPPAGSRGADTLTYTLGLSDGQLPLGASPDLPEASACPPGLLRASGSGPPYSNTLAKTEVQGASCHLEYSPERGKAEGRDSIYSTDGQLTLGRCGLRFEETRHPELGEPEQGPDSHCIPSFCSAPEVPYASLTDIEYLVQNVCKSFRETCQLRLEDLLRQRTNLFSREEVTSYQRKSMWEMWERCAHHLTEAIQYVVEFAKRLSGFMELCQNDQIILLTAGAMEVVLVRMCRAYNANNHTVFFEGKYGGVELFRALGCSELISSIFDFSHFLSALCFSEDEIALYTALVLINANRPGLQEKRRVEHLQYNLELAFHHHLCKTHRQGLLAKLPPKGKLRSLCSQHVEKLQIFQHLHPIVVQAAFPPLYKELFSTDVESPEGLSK
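Luciferase reporter read in Schneider cells carrying Gal4-RORγ (mouse) and UAS-Photinus luciferase; cells given compound 1 h before 700 uM copper sulfate induction, then incubated 20 h at ambient temperature.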
LDHA block: qHTS assay for inhibitors of human lactate dehydrogenase; 0.15% of 480,000 active; AID 1347041, 2019; activity change, % (values are at about 110 or 230 µM); purified LDHA, NADH/diaphorase-resazurin fluorescence; hits give low values; in the data active = activity change below about -30%; inconclusive = mostly about -25% to -30%
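Human LDH5 (2 nM) was incubated with 0.06 mM NADH and 0.2 mM pyruvate for 5 min at room temperature in Tris pH 7.4. Remaining NADH was coupled through diaphorase/resazurin, and resorufin fluorescence was read at 0 and 20 min.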
Numbers stand for hits; - = inactive; ? = inconclusive; . = no result shown; [ ] = dose if it differs, or a comment. This is a sample that favours compounds with a hit; in the whole collection about 18% have one here. Unless noted, calls come from the whole dose curve; as a rule, active = well fitted curve in the direction sought with a large enough effect; inconclusive = small, poorly fitted or top-dose-only effect, or another doubt; inactive = no such curve, though single readings can be large; an effect the other way counts as inactive or inconclusive.

SMILES | DT40 TDP1 no CPT | Gal4-VP16 FLuc | IL1B secr inh | TDP1 cell CPT | RORgamma inh | LDHA block
O=C(C[n+]1cccc2ccccc21)c1ccc(NC(=O)c2ccccc2)cc1 | 6.51µM | - | - | 8.2µM | - | -
O=C(CCc1ncc(-c2ccc(F)cc2)o1)NCCc1ccccc1 | . | . | . | . | . | -
Cc1ccc(C(=O)NC(=S)Nc2ccc(-c3ccc(CO)o3)cc2)cc1 | 10µM | - | - | ? | ? | -
O=C1C=C(N2CCN(c3ccccn3)CC2)C(=O)c2c(O)ccc(O)c21 | 4.1µM | . | - | 1.5µM | . | -
Cc1ccc(-n2nc(C)c(C(=O)Nc3cccc(C(=O)NC4CC4)c3)n2)c(C)c1 | 8.2µM | . | - | 11.6µM | . | -
COc1ccc(CNC(=S)Nc2cc(C)cc(C)c2)cc1 | ? | 12.6µM | - | ? | 3.98µM | -
CC(C)S(=O)(=O)c1csc(C(=O)NN)c1Cl | - | - | - | - | 10µM | -
COc1ccc(C2CC(=O)c3cnn(-c4nc(C)cc(C)n4)c3C2)cc1 (configuration not stated) | 16µM | -[10 µM] | - | 21µM | ? | -
Cc1cc(Cl)ccc1OCC(=O)N/N=C1\CCCc2ccccc21 | ? | - | - | - | - | -
Cc1ccc(C)c(N2CCN(C(=O)c3ccc(CS(=O)c4ccccc4)o3)CC2)c1 (configuration not stated) | . | . | . | . | . | -
COc1ccccc1/C=N/NC(=O)c1ccccc1Cl | - | - | -67 | - | - | -
COC(=O)c1cc(OC)c(OC)cc1NC(=S)Nc1cc(Cl)ccc1OC | ? | 1.4µM | - | ? | 1.3µM | -
Cc1nn(-c2ccccc2)c2sc(C(=O)N(CC(=O)NC3CCCC3)Cc3ccco3)cc12 | 16µM | - | ? | ? | - | -
CCC(C)NCCCOc1ccc(Cl)cc1C(C)(C)C (configuration not stated) | ? | - | - | ? | - | -41
Cc1cc(NC(=O)NCC(c2cccs2)N2CCOCC2)no1 (configuration not stated) | . | . | . | . | . | -
CN(C)S(=O)(=O)c1cccc(C(=O)Nc2ccccc2)c1 | - | - | - | - | - | -
O=C(/C=C/c1cccc([N+](=O)[O-])c1)Nc1ccccc1N1CCOCC1 | ? | - | - | ? | - | -
CCc1noc(C)c1C(=O)Nc1nc(-c2ccc(NC(C)=O)cc2)cs1 | 20.6µM | . | - | 16.4µM | . | -
CCOC(=O)C1=C(C)NC(=S)NC1c1ccc(-c2ccc(Cl)cc2)o1 (configuration not stated) | ? | 6.31µM | - | ? | 2.51µM | -
O=C(Nc1ccc(Oc2ccccc2)cc1)c1ccoc1 | . | . | . | . | . | -
O=C(CNC(=O)c1ccncc1)N/N=C/c1ccccn1 | - | - | - | - | - | -
Cc1ccc(S(=O)(=O)NNc2ccccc2)cc1 | - | - | - | - | - | -
CC(=O)N1CCSc2ccc(S(=O)(=O)Nc3ccccc3C)cc21 | - | - | -57 | ? | ? | -
O=C(Nc1nc(=O)c2ccccc2s1)c1ccccc1 | ? | 6.31µM | - | ? | 7.08µM | -
O=C(CCl)N1CC=C(c2ccccc2)CC1 | . | . | . | . | . | -
SMILES | DT40 TDP1 no CPT | Gal4-VP16 FLuc | IL1B secr inh | TDP1 cell CPT | RORgamma inh | LDHA block
Cc1ccc(Nc2sc(C(=O)c3ccc(F)cc3)c(N)c2S(=O)(=O)c2ccc(C)cc2)cc1 | ? | . | . | 18µM | . | -
OCC(Cc1ccccc1)NCc1ccccc1C(F)(F)F (configuration not stated) | - | - | - | - | - | -
COc1ccc(CN2CCCC(CO)(Cc3cccc(Cl)c3)C2)cc1OC (configuration not stated) | 20.6µM | - | - | - | - | -
CN(C)c1ccc(CN(Cc2ccco2)C(=O)c2ccco2)cc1 | ? | - | - | ? | - | -
CCCCn1c(=O)[nH]c(=O)c2c1nc(CCC(=O)Nc1ccc(C)cc1)n2CC(C)C | . | . | . | . | . | -
Cc1nc2nncn2c(NCc2ccc(F)cc2)c1C | 4.11µM | . | . | 5.17µM | . | -
O=C(NCc1ccc(Cl)cc1)NC1CC1 | . | . | . | . | . | -
CCOc1ccc(NC(=S)NNC(=O)c2ccc(Br)cc2)cc1 | ? | - | -64.4 | - | - | -
CC(C)(C)NC(=O)c1ccc(NC(=O)C2(C)CC2(Cl)Cl)cc1 (configuration not stated) | . | . | . | . | . | -
COc1cc(C)c(/C=C(\C#N)C(=O)Nc2cccc(Cl)c2C)cc1C(C)C | . | . | . | . | . | -
CC[C@]12c3[nH]c4cc(-c5ccco5)ccc4c3CCN1C(=O)[C@@H](CC(=O)NCCCOC)C[C@@H]2C(=O)N1CCN(C(=O)C2CC2)CC1 | ? | . | - | ? | . | -
